High-throughput results as filed in PubChem BioAssay.
ALR H2O2 inh – blocks human ALR sulfhydryl oxidase activity | purified ALR, DTT oxidation, H2O2 HRP-luminol luminescence | inhibition, % (test concentration not listed) | 290,000 tested, 3.8% active;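 active = mean replicate inhibition above about 79%, with every replicate also reaching it, limit read from the data; inconclusive = only one of the two criteria met; inactive = mean below limit and not every replicate reaching it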
ERp5 block – ERp5 (human) disulfide isomerase inhibition | AID 651711 | inhibition, % at 9.99 µM | 350,000 tested, 0.05% active | ERp5 insulin aggregation, absorbance 650 nm, 90 min;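 active = mean replicate inhibition above about 25%, with every replicate also reaching it, limit read from the data, passing the limit was not always enough; inconclusive = only one of those two criteria met; inactive = neither criterion met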
PDI inh – blocks human protein disulfide isomerase activity | 350,000 tested, 0.052% active | P07237 | PDI insulin aggregation turbidity, A650, 90 min | AID 588391 | inhibition, % at 10 µM;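 active = mean inhibition across replicates of 30% or more, whatever share of single replicates reach that level; inconclusive = mean inhibition below 30% while every single replicate reaches 30%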
PglD DTNB – inhibitors of Campylobacter jejuni PglD acetyltransferase. 360,000 tested, 0.098% active. AID 602405. inhibition, % at 12.5 µM. purified PglD enzyme, DTNB colorimetric CoA detection; in the data active = inhibition above about 16%, passing the limit was not always enough; inconclusive = no clear call, values can overlap the other calls
CendR NRP1 mod – alters CendR peptide binding to human NRP-1; FAM-RPARPAR peptide binding to NRP-1, fluorescence polarization; inhibition, % at 25 µM; 360,000 tested, 0.85% active; AID 602438;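 active = inhibition or corrected inhibition above about 18%, plus a signal ratio from 0.5 to 1.5, limit read from the data, passing the limit was not always enough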
Target sequence (O14786 whole entry, looked up): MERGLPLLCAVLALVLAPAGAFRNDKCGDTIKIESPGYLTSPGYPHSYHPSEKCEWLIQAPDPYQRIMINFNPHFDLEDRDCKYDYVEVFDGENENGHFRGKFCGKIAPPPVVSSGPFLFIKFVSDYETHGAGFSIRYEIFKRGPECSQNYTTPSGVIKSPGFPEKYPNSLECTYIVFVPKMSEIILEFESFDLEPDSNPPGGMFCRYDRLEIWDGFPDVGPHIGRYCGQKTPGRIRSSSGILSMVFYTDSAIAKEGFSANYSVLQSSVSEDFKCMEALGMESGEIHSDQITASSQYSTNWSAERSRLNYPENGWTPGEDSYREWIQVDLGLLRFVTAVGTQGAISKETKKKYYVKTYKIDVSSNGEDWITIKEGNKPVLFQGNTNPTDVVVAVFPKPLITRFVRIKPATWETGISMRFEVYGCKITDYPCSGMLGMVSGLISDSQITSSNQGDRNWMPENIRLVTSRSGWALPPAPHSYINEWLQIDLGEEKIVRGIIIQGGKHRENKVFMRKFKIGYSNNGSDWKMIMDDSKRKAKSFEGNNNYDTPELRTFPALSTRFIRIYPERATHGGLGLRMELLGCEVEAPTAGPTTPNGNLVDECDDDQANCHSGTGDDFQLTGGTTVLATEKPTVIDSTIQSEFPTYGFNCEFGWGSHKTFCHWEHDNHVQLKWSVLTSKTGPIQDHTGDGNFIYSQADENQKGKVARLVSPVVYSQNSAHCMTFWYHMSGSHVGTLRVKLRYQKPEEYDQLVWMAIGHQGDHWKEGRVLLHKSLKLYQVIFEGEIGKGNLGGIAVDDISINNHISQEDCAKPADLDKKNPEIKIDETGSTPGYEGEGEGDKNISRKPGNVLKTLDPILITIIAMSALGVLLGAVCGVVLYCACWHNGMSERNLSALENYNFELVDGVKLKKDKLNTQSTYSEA
ARNT TACC3 PPI – ARNT/TACC3 interaction disruption | Q9Y6A5 | AlphaScreen His-ARNT PAS-B/GST-TACC3 binding, luminescence; TACC3 fragment carries E629A point mutation | inhibition, % at 9.99 µM | 390,000 tested, 0.66% active;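 active = mean inhibition of replicates at least 50% and at least half of replicates each reaching 50%; inconclusive = half or more replicates reach 50% but mean below 50%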;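 also: 0% = complete ARNT plus TACC3 wells and 100% = ARNT alone without TACC3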
* hit, by the source's call; ? = inconclusive; . = no result given; + = active, no number. This excerpt belongs to a sample that is enriched for hits.

SMILES	ALR H2O2 inh	ERp5 block	PDI inh	PglD DTNB	CendR NRP1 mod	ARNT TACC3 PPI
C[C@@H]1CN([C@H](C)CO)C(=O)c2cc(-c3ccc(C#N)cc3)cnc2O[C@@H]1CN(C)Cc1ccccn1	.	1.8	.	3.4	.	-1.9
COCCNc1c2c(nc3c(-c4ccccc4)c(C)nn13)CCC2	.	6.4	7.4	-4.9	27.6*	1.4
C[C@@H]1CCCCO[C@@H](CN(C)C(=O)Nc2ccc(F)cc2)[C@H](C)CN([C@H](C)CO)C(=O)c2cc(NC(=O)Nc3ccc(F)cc3)ccc2O1	.	-0.3	.	-0.5	.	9.2
CSc1ccc(C2=CC(=O)C[C@H](c3ccc(Cl)cc3)C2)cc1	1.0	-2.8	-1.9	1.8	27.8*	-3.1
COc1cc(/C=C2\C(=O)NN(c3ccccc3)C2=O)cc([N+](=O)[O-])c1O	98.0*	-7.8	5.7	.	3.1	-5.1
Cc1ccc2c(c1)c1c3n2CCN(C(=O)CN2CCN(C)CC2)C3CCC1 (centres undefined)	91.5*	.	4.4	-1.3	0.8	10.8
CCC(=O)N1CCc2cc(S(=O)(=O)CCC(=O)Nc3ccc(F)c(F)c3)ccc21	97.8*	.	2.8	2.2	8.8	-8.8
N#CC1=C(SCC(=O)c2ccccc2)NC2=C(C(=O)CCC2)C1c1ccco1 (centres undefined)	87.5*	.	4.9	-2.4	-5.1	6.0
COC(=O)c1ccc(C)c(NC(=O)CSc2nc3[nH]c(=O)cc(O)c3s2)c1	1.6	-2.6	5.4	0.6	-15.9	4.2
CC(C)c1ccccc1NC(=O)c1cnccn1	-6.9	1.5	2.0	-2.4	58.8*	4.5
Cc1ccsc1/C=N/N1CCN(c2ccccn2)CC1	98.9*	-3.4	-7.0	-0.9	-10.1	17.2
O=C(NCC1CCCO1)c1ccc2c(c1)N(Cc1ccc(F)cc1)CCS2 (centres undefined)	98.6*	9.2	4.5	-2.6	5.7	-0.6
COc1cc(/C=C2\C(=O)NN(c3ccc(C)cc3)C2=O)cc([N+](=O)[O-])c1O	98.7*	3.8	6.1	.	-1.3	12.3
C[C@H](CO)N1C[C@H](C)[C@H](CN(C)C(=O)NC2CCCC2)Oc2ncc(-c3cccc(C(F)(F)F)c3)cc2C1=O	.	-2.1	.	4.2	.	-1.5
CN(C)S(=O)(=O)c1cc(NC(=O)CN2CCN(c3ccccc3)CC2)ccc1Cl	21.0	.	2.1	.	-1.2	7.8
CC(=O)NC(c1ccco1)c1ccc2cccnc2c1O (centres undefined)	6.4	-1.3	0.0	-4.4	9.8	63.2*
CN1CCN(CC(=O)c2ccccc2F)CC1	.	2.4	-2.1	5.0	17.3*	-2.5
O=c1c(Cl)c(O)c2cccc3c4ccccc4n1c23	99.0*	4.0	12.7	.	-20.9	-9.5
COc1ccccc1-c1ccc([C@@H]2[C@@H](C#N)N(C(=O)C3CC3)[C@@H]2CO)cc1	.	-0.9	.	-0.2	.	-11.8
O=[N+]([O-])c1cc(Br)c(O)c(C=Nc2ccc(N3CCOCC3)cc2)c1	12.0	2.0	1.0	.	2.3	2.5
CCOC(=O)CSc1nc2sc3c(c2c(=O)n1-c1ccccc1)CCN(C)C3	99.6*	3.9	-2.6	5.9	-18.4	2.7
Cc1ccc(N2CCN(S(=O)(=O)c3nnc(NC(=O)c4ccco4)s3)CC2)cc1	97.1*	3.4	.	7.7	-10.1	-6.4
C=CCn1c(SCC(=O)Nc2cc(C)on2)nnc1-c1ccncc1	.	2.1	-8.7	0.6	8.9	.
CO[C@@H]1CN(C)C(=O)c2cc(NC(=O)C3CC3)ccc2OC[C@H](C)N(CC2CCOCC2)C[C@H]1C	.	3.4	.	1.1	.	-14.5
O=C(CSc1ncnc2ccccc12)NCc1ccc2c(c1)OCO2	25.1	0.5	-1.0	.	9.7	12.5
SMILES	ALR H2O2 inh	ERp5 block	PDI inh	PglD DTNB	CendR NRP1 mod	ARNT TACC3 PPI
CCOC(=O)C1=C(C)NC2=C(C(=O)CCC2)C1c1ccc(N(C)C)cc1 (centres undefined)	73.6	.	-0.8	.	-20.0	+
Cc1cccc(NC(=O)CSCC(=O)Nc2cccc3ncccc23)c1	99.2*	5.2	18.6	2.4	10.7	0.8
C[C@@H]1CN([C@H](C)CO)C(=O)c2cc(NC(=O)c3ccncc3)ccc2O[C@H]1CN(C)Cc1ccc2c(c1)OCO2	.	-4.4	.	1.6	.	.
C[C@@H]1CN([C@H](C)CO)C(=O)c2cc(NC(=O)NC3CCCCC3)ccc2O[C@@H](C)CCCCO[C@@H]1CN(C)C(=O)C1CCCCC1	.	0.5	.	6.8	.	.
O=C(N/N=C(\CC(=O)c1cccs1)C(F)(F)F)c1ccncc1	98.2*	1.7	-1.5	-0.2	-25.0	28.1
C[C@H](CO)N1C[C@H](C)[C@H](CN(C)C(=O)c2cccnc2)Oc2ncc(-c3ccc(C#N)cc3)cc2C1=O	.	4.9	.	0.9	.	-14.8
COC(=O)[C@H]1[C@H](CO)[C@H]2Cn3c(ccc(-c4ccccc4)c3=O)[C@H]2N1Cc1ccccn1	.	-0.8	.	10.0	.	8.7
OCC1OC(c2ccc(O)cc2O)C(O)C1O (centres undefined)	.	1.2	.	.	29.1*	.
COCCNc1nc2cc(-c3ccc(F)cc3)sc2c(=O)n1C	.	3.2	0.0	3.2	0.2	.
Cc1[nH]n(C2=NCCS2)c(=O)c1N=Nc1ccccc1	92.2*	2.7	-4.8	.	-0.7	-0.7
CC(C)NC[C@H]1[C@H](c2ccc(C3=CCCCC3)cc2)[C@@H](CO)N1C(=O)NC(C)C	.	1.0	.	-1.4	.	12.7
Clc1ccc(CSc2nc3ccncc3[nH]2)cc1	89.8*	6.3	.	2.3	18.8	-2.6
CC(=O)Nc1ccc(SC[C@H](Cc2ccccc2)N2CCN(CC(C)C)CCC2=O)cc1	.	3.1	0.2	-1.9	18.3	-3.3
C[C@@H]1CN([C@H](C)CO)C(=O)c2cc(NC(=O)Nc3ccc(C(F)(F)F)cc3)ccc2O[C@@H]1CN(C)Cc1ccc(C(=O)Nc2ccccc2N)cc1	.	-1.8	.	-2.2	.	9.5
NC(=S)N/N=C/c1ccc(-c2ccccc2)o1	97.9*	-0.8	-3.9	.	-14.6	8.2
Cc1cc(C(=O)CSc2nc(N)cc(=O)[nH]2)c(C)n1CC1CCCO1 (centres undefined)	3.6	7.8	-0.9	3.7	21.4*	-2.4
Cc1cnc(NC(=O)c2cccs2)s1	4.5	2.5	-2.6	0.8	5.2	9.6
O=C(O)C[C@H]1c2cc(F)ccc2S(=O)(=O)N1C1CCCCC1	3.1	1.7	-5.7	-5.7	25.1*	-0.9
COc1ccc(/C=C2/C(=O)ON=C2c2ccccc2)cc1OC	23.5	.	1.2	-7.5	-12.2	14.5
CC1C(C#N)=C(SCC(N)=O)NC2=C1C(=O)CC(C)(C)C2 (centres undefined)	45.6	-3.2	6.6	.	-29.0	-3.9
CCOC(=O)C1=C(C)NC2=C(C(=O)CCC2)C1c1cn(Cc2ccc(Cl)cc2Cl)nc1-c1ccccc1 (centres undefined)	-6.6	.	4.4	-6.3	25.0*	-2.2
CCNC(=S)N(CCc1c(C)[nH]c2ccc(Cl)cc12)Cc1cccnc1	55.2	1.7	-1.6	-3.4	4.7	-0.1
Cc1nnc2sc(SCc3cccc(Cl)c3)nn2c1=O	100.1*	3.0	2.4	2.3	-0.4	2.8
Cc1ccc(NC(=O)CSc2nc3ccccc3c(=O)n2CC2CCCO2)cc1 (centres undefined)	1.7	16.4	-8.1	3.9	9.9	-5.0
